# Assay outcomes as filed in PubChem BioAssay.
# The list is not random: actives were taken first. Their share in the collection is about 3.8%.
# ERa coact pot – enhancers of ERα–SRC-1 coactivator binding, primary screen, biochemical, TR-FRET, ERα LBD, low estradiol. 86,000 tested, 1.3% active. TR-FRET ERalpha-LBD/SRC-Cy5 coactivator binding, 2 h; 100 = basal binding, no effect. coactivator binding (% of control), % at 25.6 µM; in the data active = activity above about 200%;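 also: binding measured in presence of low estradiol as agonist stimulus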
# Target sequence (P03372 whole entry, looked up, the tested form may be a part): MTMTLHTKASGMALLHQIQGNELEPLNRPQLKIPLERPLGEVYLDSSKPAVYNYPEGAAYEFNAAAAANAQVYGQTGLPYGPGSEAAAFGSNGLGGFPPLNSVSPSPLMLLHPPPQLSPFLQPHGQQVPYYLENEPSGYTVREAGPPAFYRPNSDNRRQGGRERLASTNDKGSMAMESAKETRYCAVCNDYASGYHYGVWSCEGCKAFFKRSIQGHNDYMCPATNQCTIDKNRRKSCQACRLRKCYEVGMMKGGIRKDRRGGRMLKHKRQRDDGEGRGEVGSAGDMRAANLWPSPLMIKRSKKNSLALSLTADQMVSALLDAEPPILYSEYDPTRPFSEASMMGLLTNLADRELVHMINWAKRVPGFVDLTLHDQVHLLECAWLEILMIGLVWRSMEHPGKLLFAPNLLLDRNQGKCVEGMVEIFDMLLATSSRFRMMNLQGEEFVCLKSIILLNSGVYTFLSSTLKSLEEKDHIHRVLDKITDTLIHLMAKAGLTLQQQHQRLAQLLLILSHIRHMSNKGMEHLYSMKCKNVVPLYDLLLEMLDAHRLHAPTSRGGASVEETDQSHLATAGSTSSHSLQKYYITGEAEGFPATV
# ERa SRC1 inh – ERα–SRC-1 coactivator interaction inhibitors, primary screen, biochemical, TR-FRET, ERα LBD, estradiol-bound | TR-FRET ER-alpha LBD / SRC-1 peptide | inhibition, % at 25.6 µM | 86,000 tested, 1.7% active; in the data active = inhibition above about 50%
# Smad3 FoxH1 inh – Smad3/FoxH1 peptide binding inhibitors, primary screen, biochemical, TR-FRET; Mothers against decapentaplegic homolog 3 (Homo sapiens), P84022; 88,000 tested, 0.29% active; inhibition, % at 25 µM; TR-FRET Smad3/Dy647-FoxH1 peptide binding, europium anti-His; AID 630, 2007;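 active = compounds that reduce the energy-transfer binding signal between the protein and its labelled peptide by more than half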
# Calb biofilm kill – clotrimazole potentiators killing Candida biofilms, primary screen, with clotrimazole, Alamar Blue; C. albicans biofilm + clotrimazole; inhibition, % at 6 µM; 85,000 tested, 0.14% active;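 active = inhibition above 20%; inactive = inhibition below 20%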;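 also: preformed 24 hr biofilms exposed to compound for 48 hr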
# ERb SRC1 inh – inhibitors of ERβ-SRC1 coactivator interaction, primary screen, biochemical, TR-FRET, ERβ LBD, SRC-1 peptide. Estrogen receptor beta (Homo sapiens), Q92731. TR-FRET ER-beta LBD / SRC1-Cy5 peptide binding; receptor agonist-loaded with 1 µM estradiol. inhibition, % at 25.6 µM. 86,000 tested, 1.3% active;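 active = compounds whose percent inhibition of the receptor-coactivator binding signal exceeds about 50% in the single-dose screen, limit read from the data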
# A number is an active result; i = inactive; nt = no result given; [ ] = remark or other dose.
SMILES,ERa coact pot,ERa SRC1 inh,Smad3 FoxH1 inh,Calb biofilm kill,ERb SRC1 inh
NC(=O)c1ccsc1NC(=O)c1cccs1,i,i,i,i,i
CC(C)CNS(=O)(=O)c1ccc(OCC(=O)NCC2CCCO2)c(Cl)c1 (centres undefined),i,i,i,i,i
Cc1ccccc1Nc1nnc(SCC(=O)NC(=O)NCc2ccco2)s1,i,75.1,i,nt,56.3[fluorescence artefact?]
Cc1ccc(Nc2nnc(SCC(=O)NCc3ccco3)s2)cc1,i,68.2,i,i,i
Fc1ccc(CNc2nc3ccccc3n3cnnc23)cc1,306[fluorescence artefact?],84,i,i,i
Cc1ccc(C(=O)NCC(=O)OCC(=O)c2c(N)n(C)c(=O)n(C)c2=O)s1,i,53,i,i,50
COc1ccc(CN[C@H](C)C(=O)O)cc1,nt,nt,i,nt,nt
COC(=O)c1c(-c2ccncc2)csc1NC(=O)c1ccoc1C,321,i,i,i,i
c1ccc2c(c1)nc(NCCN1CCOCC1)c1nncn12,i,i,i,i,i
CN1CCc2c(sc3c2C(=O)NC(c2ccco2)N3)C1 (centres undefined),i,i,i,i,i
CN1C(=O)SC(Nc2ccccc2)C1=O (centres undefined),i,i,i,i,i
CC(C)(C)OC(=O)N1CCC(c2cc(=O)n3[nH]c(-c4ccc(Cl)cc4)cc3n2)CC1,251[fluorescence artefact?],i,i,i,i
COc1cc(C2C(C#N)=C(N)Oc3cc(C)n(CC4CCCO4)c(=O)c32)cc2c1OCO2 (centres undefined),i,i,i,i,i
COc1cccc(NC2SC(=O)N(c3ccccc3)C2=O)c1 (centres undefined),204,i,i,i,i
N=C(N)SCCSC(=N)N,nt,nt,68,nt,nt
CC(NC(=O)c1noc2c1CCCC2)c1ccccc1 (centres undefined),i,i,i,i,i
CCOC(=O)C1=C(c2ccccc2)N2CCN=C2S1,424[fluorescence artefact?],i,i,i,i
Cn1c(=O)c2[nH]c(COCc3nc4c([nH]3)c(=O)n(C)c(=O)n4C)nc2n(C)c1=O,nt,nt,i,nt,nt
OC1C[C@H]2CC[C@@H](C1)N2CCCN1c2ccccc2Sc2ccc(Cl)cc21 (some centres undefined),nt,nt,i,nt,nt
Cc1cc(C)c(C(=O)COc2cccnc2[N+](=O)[O-])cc1C,i,55[fluorescence artefact?],i,i,89
O=C(Nc1cnc2ccccn2c1=O)c1ccc(Cl)cc1,i,i,i,i,i
CCOc1ccc2nc(COC(=O)c3ccco3)c(C(C)=O)[n+]([O-])c2c1,i,i,i,i,i
COc1ccc(Nc2nc3ccccc3n3cnnc23)cc1,i,i,i,i,i
CN1CCc2c(sc3ncn4nc(-c5ccccc5O)nc4c23)C1,i,94[fluorescence artefact?],i,i,77[fluorescence artefact?]
COc1ccc(C2=NN(C(=O)CSc3cn(C)c4ccccc34)C(c3ccc(OC)cc3)C2)cc1 (centres undefined),639[fluorescence artefact?],i,i,i,i
SMILES,ERa coact pot,ERa SRC1 inh,Smad3 FoxH1 inh,Calb biofilm kill,ERb SRC1 inh
COc1cc(C2C(C#N)=C(N)Oc3cc(C)oc(=O)c32)cc2c1OCO2 (centres undefined),i,70.0,i,i,62.0
CCOC(=O)c1sc(NC(=O)C2CCCO2)c(C(=O)OCC)c1C (centres undefined),i,57,i,i,i
CCc1ccc(NC(=O)c2noc3c2CCC3)cc1,i,81.5,i,i,76.5
O=C(NCCc1ccccc1)C(NS(=O)(=O)c1cccc2nsnc12)c1ccccc1 (centres undefined),nt,nt,nt,i,nt
NC(=O)c1ccsc1NC(=O)COC(=O)C1CCCN1C(=O)c1cccs1 (centres undefined),i,53[fluorescence artefact?],i,i,68[fluorescence artefact?]
CSc1ccc(S(=O)(=O)Nc2c(C)cccc2C)cc1,i,55,i,i,i
Cc1nc2cc(F)ccc2n1C1CCN(S(=O)(=O)c2ccccc2)CC1,i,i,i,i,i
N=C(N)S[C@@H]1c2ccccc2-c2cc([N+](=O)[O-])ccc21,nt,nt,68.7,nt,nt
O=C1CC(c2ccc(F)cc2)Cc2nc(N3CCN(c4ccccc4)CC3)ncc21 (centres undefined),i,i,i,i,i
COc1ccc(Cl)c(Cn2c(NCc3ccco3)nc3c2c(=O)n(C)c(=O)n3C)c1,i,81[fluorescence artefact?],i,i,53[fluorescence artefact?]
Nc1c(C(=O)NCC2CCCO2)c2nc3ccccc3nc2n1/N=C/c1ccncc1 (centres undefined),313.7[fluorescence artefact?],i,i,i,i
N#Cc1c(NCCN)nc(NCc2ccccc2)c2c1CCN(Cc1ccccc1)C2,i,79,i,i,i
CCC(O)CNc1nc(-n2nc(C)cc2C)nc2sc3c(c12)CCCC3 (centres undefined),203,i,i,i,i
CCn1c2ccc(OC)cc2c2nc3ccccc3nc21,i,i,i,i,i
Cc1ccc(NC(=O)c2noc3c2CCCCC3)cc1,i,i,i,i,i
CCCCNC(=O)NC1(C(F)(F)F)Oc2ccccc2O1,i,i,i,i,i
Cc1c(C=O)cnn1CCC(=O)O,i,i,i,i,i
O=C1CCC(=O)N1c1cccc(-c2nc3ccccc3o2)c1,i,i,i,i,i
COc1ccc(C2=CSC3=C(C(=O)c4cccc(S(=O)(=O)N(C)C)c4)CCN23)cc1,i,i,i,i,i
COc1ccc([C@@H](Nc2ccccn2)c2cc(C(C)(C)C)cc(C(C)(C)C)c2O)cc1,nt,nt,69,nt,nt
O=C(Cn1nnc(-c2ccccc2NC(=O)c2ccco2)n1)Nc1ccccc1,286[fluorescence artefact?],60[fluorescence artefact?],i,i,i
N=C1[C@H](O)[C@]2(I)c3ccccc3N3C(=N)[C@H](O)[C@@H]4c5ccccc5N1[C@@H]4[C@@H]32,nt,nt,57,nt,nt
CC(C)c1ccc(/C=C2/C=C(c3ccc4ccccc4c3)OC2=O)cc1,nt,nt,i,nt,nt
COc1cccc(-n2c(SCC(N)=O)nc3c([nH]c4ccccc43)c2=O)c1,633[fluorescence artefact?],i,i,i,i
CC(C)N(Cc1ccccc1)S(=O)(=O)c1n[nH]c(C(C)(C)C)n1,nt,nt,i,nt,nt
SMILES,ERa coact pot,ERa SRC1 inh,Smad3 FoxH1 inh,Calb biofilm kill,ERb SRC1 inh
O=C(Oc1cccc(-n2cnnn2)c1)C1CCCCC1,i,i,i,i,i
O=C(O)[C@H]1CCCN1Cc1cc2ccccc2c2ccccc12,nt,nt,i,nt,nt
CCOC(=O)c1cn2c3c(c(F)c(F)cc3c1=O)SC(N1CCOCC1)=N2,i,i,i,i,i
CCS(=O)CCSC(=N)N (centres undefined),i,i,i,i,i
COC(=O)c1ccc2c(=O)n(CCN3CCOCC3)c(SCC(=O)C(C)(C)C)nc2c1,786[fluorescence artefact?],i,i,i,i
COC(=O)c1c(NC(=O)Cc2cccs2)sc2c1CCCC2,i,90[fluorescence artefact?],i,i,74
Cn1c(=O)c2c(nc(NCc3ccco3)n2CC(O)COc2ccccc2)n(C)c1=O (centres undefined),i,i,i,i,i
O=C(CSc1nnc(Nc2ccccc2)s1)NCc1ccco1,i,i,i,i,i
Cc1ccc(CNc2nc3ccccc3n3nnnc23)cc1,209[fluorescence artefact?],51,i,i,i
CCOc1ccccc1Nc1nc2ccccc2n2cnnc12,368[fluorescence artefact?],i,i,i,i
Cc1cc(C)n2nc(C(=O)OCC(=O)c3cc(C)n(C)c3C)nc2n1,i,i,i,i,51[fluorescence artefact?]
O=C(O)CCC(=O)c1ccc[nH]1,nt,nt,i,nt,nt
